# The campaign covered roughly 5,500 compounds. About 2,000 (36%) were called active. Roughly 18% stayed inconclusive and do not appear here. The list shows a part of the results. Values without a mark were called inactive. Rule as the data show it: active = normalized growth mostly below about 0.91 (no sharp cut-off); inconclusive = no clear call, values can overlap the other calls; inactive = mostly above about 0.92.
# Experiment: chemical genetic growth profiling, strain panel (AID 1159580);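 also: tested at 20 µM; growth read once vehicle control cultures reached saturation at 30 °C; 1 = growth at the plate median or of vehicle wells; lower values mean less growth of the strain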
# Details: growth OD
# [1] = S. cerevisiae deletion strains, locus YAL013W, strain DEP1, active compounds read low
# [2] = S. cerevisiae deletion strains, locus YBR229C, strain ROT2, active compounds read low
# [3] = S. cerevisiae deletion strains, locus YDL101C, strain DUN1, active compounds read low
# [4] = S. cerevisiae deletion strains, locus YDL134C, strain PPH21, active compounds read low
# [5] = S. cerevisiae deletion strains, locus YDR150W, strain NUM1, active compounds read low
# [6] = S. cerevisiae deletion strains, locus YEL061C, strain CIN8, active compounds read low
# [7] = S. cerevisiae deletion strains, locus YGR078C, strain PAC10, active compounds read low
# [8] = S. cerevisiae deletion strains, locus YHR030C, strain SLT2, active compounds read low
# [9] = S. cerevisiae deletion strains, locus YHR087W, strain rtc3, active compounds read low
# [10] = S. cerevisiae deletion strains, locus YJL187C, strain SWE1, active compounds read low
# [11] = S. cerevisiae deletion strains, locus YJR043C, strain POL32, active compounds read low
# [12] = S. cerevisiae deletion strains, locus YJR075W, strain HOC1, active compounds read low
# [13] = S. cerevisiae deletion strains, locus YKL190W, strain CNB1, active compounds read low
# [14] = S. cerevisiae deletion strains, locus YLR039C, strain RIC1, active compounds read low
# [15] = S. cerevisiae deletion strains, locus YLR058C, strain SHM2 (second series), active compounds read low
# [16] = S. cerevisiae deletion strains, locus YLR085C, strain ARP6, active compounds read low
# [17] = S. cerevisiae deletion strains, locus YLR262C, strain YPT6, active compounds read low
# [18] = S. cerevisiae deletion strains, locus YML094W, strain GIM5, active compounds read low
# [19] = S. cerevisiae deletion strains, locus YMR219W, strain ESC1, active compounds read low
# [20] = S. cerevisiae deletion strains, locus YMR263W, strain SAP30, active compounds read low
# [21] = S. cerevisiae deletion strains, locus YNL153C, strain GIM3, active compounds read low
# [22] = S. cerevisiae deletion strains, locus YNL298W, strain CLA4 (second series), active compounds read low
# [23] = S. cerevisiae deletion strains, locus YNL322C, strain KRE1, active compounds read low
# [24] = S. cerevisiae deletion strains, locus YNR030W, strain Alg12, active compounds read low
# [25] = S. cerevisiae deletion strains, locus YPL055C, strain LGE1, active compounds read low
# [26] = S. cerevisiae deletion strains, locus YPL241C, strain CIN2, active compounds read low
# [27] = S. cerevisiae deletion strains, locus YPR135W, strain CTF4, active compounds read low
# [28] = S. cerevisiae strains, strain wild type, active compounds read low
# [29] = S. cerevisiae deletion strains, locus YGR229C, strain SMI1, active compounds read low
# [30] = S. cerevisiae deletion strains, locus YMR307W, strain GAS1, active compounds read low
# [31] = S. cerevisiae deletion strains, locus YOL006C, strain TOP1, active compounds read low
smiles,measurement,setting,value
CCCCCn1c(Sc2ncc([N+](=O)[O-])s2)n[nH]c1=O,normalized growth,[1],0.592 (active)
same,normalized growth,[2],0.463 (active)
same,normalized growth,"S. cerevisiae deletion strains, locus YCL061C, strain MRC1, active compounds read low",0.67 (active)
same,normalized growth,[3],0.559 (active)
same,normalized growth,[4],0.099 (active)
same,normalized growth,[5],0.615 (active)
same,normalized growth,[6],0.0768 (active)
same,normalized growth,[7],0.499 (active)
same,normalized growth,[8],0.0794 (active)
same,normalized growth,[9],0.53 (active)
same,normalized growth,[10],0.493 (active)
same,normalized growth,[11],0.695 (active)
same,normalized growth,[12],0.471 (active)
same,normalized growth,[13],0.0782 (active)
same,normalized growth,[14],0.134 (active)
same,normalized growth,[15],0.675 (active)
same,normalized growth,[16],0.0989 (active)
same,normalized growth,[17],0.123 (active)
same,normalized growth,[18],0.22 (active)
same,normalized growth,[19],0.624 (active)
same,normalized growth,[20],0.669 (active)
same,normalized growth,[21],0.0882 (active)
same,normalized growth,[22],0.0804 (active)
same,normalized growth,[23],0.917 (active)
same,normalized growth,[24],0.0933 (active)
same,normalized growth,[25],0.292 (active)
same,normalized growth,[26],0.1 (active)
same,normalized growth,[27],0.186 (active)
same,normalized growth,[28],0.0897 (active)
C=CCn1c(Sc2ncc([N+](=O)[O-])s2)n[nH]c1=O,normalized growth,[1],0.926 (active)
same,normalized growth,[2],0.913 (active)
same,normalized growth,[3],0.932
same,normalized growth,[5],0.929
same,normalized growth,[6],0.858 (active)
same,normalized growth,[7],0.944
same,normalized growth,[29],0.984
same,normalized growth,[8],0.775
same,normalized growth,[9],0.968
same,normalized growth,[10],0.948
same,normalized growth,[11],0.968
same,normalized growth,[12],1
same,normalized growth,[14],0.8
same,normalized growth,[15],0.962
same,normalized growth,[16],0.359 (active)
same,normalized growth,[17],0.992
same,normalized growth,[18],0.813 (active)
same,normalized growth,[19],0.975
same,normalized growth,[20],0.938
same,normalized growth,[30],0.973
same,normalized growth,[21],0.815 (active)
same,normalized growth,[22],0.675 (active)
same,normalized growth,[23],0.996
same,normalized growth,[24],0.833 (active)
same,normalized growth,[31],0.219 (active)
same,normalized growth,[25],0.829
same,normalized growth,[26],0.582 (active)
same,normalized growth,[27],0.488 (active)
same,normalized growth,[28],0.893 (active)
N#CC(C#N)=Cc1ccc([N+](=O)[O-])c(O)c1,normalized growth,"S. cerevisiae deletion strains, locus YAL040C, strain CLN3, active compounds read low",1.04
same,normalized growth,"S. cerevisiae deletion strains, locus YCL061C, strain MRC1 (second series), active compounds read low",0.991
same,normalized growth,"S. cerevisiae deletion strains, locus YDR363W, strain ESC2, active compounds read low",0.968
same,normalized growth,"S. cerevisiae deletion strains, locus YER002W, strain NOP16, active compounds read low",0.956
same,normalized growth,[30],1.01
same,normalized growth,"S. cerevisiae deletion strains, locus YNL128W, strain TEP1, active compounds read low",0.966
same,normalized growth,"S. cerevisiae deletion strains, locus YNL175C, strain NOP13, active compounds read low",0.953
same,normalized growth,"S. cerevisiae deletion strains, locus YNL197C, strain WHI3, active compounds read low",0.955
same,normalized growth,"S. cerevisiae deletion strains, locus YNL224C, strain SQS1, active compounds read low",0.988
same,normalized growth,"S. cerevisiae deletion strains, locus YOR083W, strain WHI5 (second series), active compounds read low",0.992
same,normalized growth,[26],0.988
N#Cc1ccc([N+](=O)[O-])s1,normalized growth,[1],0.726 (active)
same,normalized growth,[2],0.446 (active)
same,normalized growth,[3],0.201 (active)
same,normalized growth,[4],0.0493 (active)
same,normalized growth,[5],0.681 (active)
same,normalized growth,[6],0.194 (active)
same,normalized growth,[7],0.385 (active)
same,normalized growth,[29],0.992
same,normalized growth,[8],0.0826 (active)
same,normalized growth,[9],0.379 (active)
same,normalized growth,[10],0.261 (active)
same,normalized growth,[11],0.564 (active)
same,normalized growth,[12],0.198 (active)
same,normalized growth,[13],0.0802 (active)
same,normalized growth,[14],0.346 (active)
same,normalized growth,[15],0.461 (active)
same,normalized growth,[16],0.121 (active)
same,normalized growth,[17],0.588 (active)
same,normalized growth,[18],0.271 (active)
same,normalized growth,[19],0.7 (active)
same,normalized growth,[20],0.46 (active)
same,normalized growth,[21],0.382 (active)
same,normalized growth,[22],0.105 (active)
same,normalized growth,[23],1.01
same,normalized growth,[24],0.096 (active)
same,normalized growth,[31],0.115 (active)
same,normalized growth,[25],0.547 (active)
same,normalized growth,[26],0.0815 (active)
same,normalized growth,[27],0.186 (active)

# Source: PubChem BioAssay AID1159580 (chemical genetic matrix, 2015)
